# Measured values from PubChem BioAssay (NCATS).
# Results filed as inconclusive are left out. Calls of active or inactive are those of the source. Calls follow the shape of the dose curve; as a rule, active = well fitted cell-killing curve with a large enough effect; inconclusive = small, poorly fitted or top-dose-only effect, or effect the other way; inactive = no such curve, though single readings can be large or run the other way.
# Experiment: Viability qHTS for spleen associated tyrosine kinase inhibitor (SYKi) naive MV4-11 cells (AID 1963823); also: nearly all actives have a fitted effect of over 40% in size
# Settings: MV4-11 AML viability, CellTiter-Glo luminescence, 72 h; series mostly up to 45 µM; viability (% of control): at the top concentration
# How it was run: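 In this viability screen, compounds acted on SYK inhibitor naive MV4-11 cells for three days (72 hr, 37 C). Remaining viable cells were measured by CellTiter-Glo luminescence following a 10 min room-temperature development.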
# Potency is read from the fitted curve at half-maximal effect.
Structure (SMILES),Potency,viability (% of control)
Oc1cccc(Nc2ncnc3sc4c(c23)CCCC4)c1,4.11 µM (active),
CC1=CCC(C(C)(C)O[C@@H]2O[C@H](CO[C@@H]3O[C@@H](C)[C@H](O)[C@@H](O)[C@H]3O)[C@@H](O)[C@H](O)[C@H]2O)CC1 (some centres not stated),,73.5% [at 17.3 µM] (inactive)
C=C1CC[C@@H]2[C@](C)(CO)[C@H](O)CC[C@@]2(C)[C@@H]1/C=C/C1=CCOC1=O,,9.53% (inactive)
C=C1CC[C@@H]2[C@](C)(CO)[C@H](O)CC[C@@]2(C)[C@@H]1CC(O)C1=CCOC1=O (some centres not stated),9.04 µM (active),
C/C=C(/C)C(=O)OC1CC(C)(C)CC2C3=CCC4C5(C)CCC(OC6OC(C)C(OC7OC(C(=O)O)C(O)C(OC8OC(CO)C(O)C(O)C8OC8OC(CO)C(O)C(O)C8O)C7O)C(O)C6O)C(C)(C)C5CCC4(C)C3(C)C(OC(=O)/C=C/C=C/C=C/CCC)C(OC(C)=O)C12CO (configuration not stated),,68.8% [at 9.25 µM] (inactive)
O=C(/C=C/c1ccc(O)c(O)c1)OCc1ccccc1O[C@@H]1O[C@H](CO)[C@@H](O)[C@H](O)[C@H]1O,,81.1% [at 17.3 µM] (inactive)
CC(=O)C1=C(C)N(c2cccc(C(F)(F)F)c2)C(=O)N[C@H]1c1ccc(C#N)nc1,,83.3% [at 9.25 µM] (inactive)
C=C(C=O)[C@]1(O)C[C@@]2(C)C(=CC1=O)C=C[C@H](OC(=O)/C=C/C=C/[C@H](C)CC)[C@@H]2C,1.12 µM (active),
CCCC(=O)C1CCN(c2ncnc3c2CN(C(=O)c2ccc(-c4ccccc4)cc2)CC3)CC1,16.4 µM (active),
C/C=C/[C@@H]1C=C[C@@H]2C[C@H](C)CC[C@H]2[C@]1(C)/C(O)=C1/C(=O)[C@@H](CO)N(C)C1=O,14.3 µM (active),
COC(=O)C1=C[C@@H](O)[C@@H](O)[C@H](O[C@@H]2O[C@H](COC(=O)/C=C/c3ccccc3)[C@@H](O)[C@H](O)[C@H]2O)C1,,76.5% [at 17.3 µM] (inactive)
CC(C)(C)c1ccc(NC(=O)N2CCN(c3ncccc3Cl)CC2)cc1,3.66 µM (active),
